Assay outcomes as filed in PubChem.
Rows were chosen to be rich in hits. Some 4% of all compounds tested hit in one or more screens of this group.
Wnt act: activators of Wnt/beta-catenin signaling | Wnt/beta-catenin reporter cell assay, activator, plate reader | activation, % at 9.35 µM | 300,000 tested, 1.2% active; in the data active means activation above about 30%, passing the limit was not always enough; inconclusive means no clear call, values can overlap the other calls;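 further: 0% = neutral control wells and 100% = positive control wells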
MITF act: activators of MITF-driven TRPM1 promoter activity in SK-MEL-5 cells. SK-MEL-5 TRPM1-promoter luciferase, 24 h; % of positive control, neutral wells = 0. activation, % at 12.5 µM. 300,000 tested, 0.75% active;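 active means mean activation of at least 80% with every replicate also reaching 80%; inconclusive means mean reaches 80% but some replicate falls short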;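 further: 0% = neutral control wells and 100% = parthenolide positive control wells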
EWS-Fli block: inhibitors of EWS/Fli oncoprotein transcriptional activity; A673 NR0B1-luciferase reporter, viability-normalised; inhibition, % at 12.6 µM; 350,000 tested, 0.67% active; AID 651661;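 active means mean inhibition of at least 50% after viability correction, with every replicate also passing that limit; inconclusive means mean reaches 50% but only one of two replicates passes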;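 further: firefly luciferase signal divided by Alamar Blue viability fluorescence both relative to DMSO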
MITF TRPM1 inh: MITF TRPM1 promoter inhibition in SK-MEL-5 cells | SK-MEL-5 TRPM1 promoter luciferase, 24 h | inhibition, % at 12.5 µM | 330,000 tested, 0.83% active;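 active means mean inhibition across replicates of 60% or more, whatever share of single replicates reaches that level; inconclusive means some that reach 60%, reason not given; inactive means mean inhibition across replicates below 60%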
PAX8 inh HTS: PAX8 transcriptional activity inhibition | 360,000 tested, 1.2% active | RMG-I TPO-luciferase reporter, SteadyGlo, 24 h | inhibition, % at 12.6 µM | AID 652154;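 active means mean replicate inhibition at least 60% with every replicate also reaching 60%; inconclusive means only one of the two criteria is met; inactive means mean below 60% and not all replicates reaching 60%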;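 further: luciferase light reporting Pax8 driven TPO promoter activity; plate controls were median of neutral control wells for no effect and mitoxantrone controls for full effect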
esBAF inh: inhibitors of esBAF chromatin remodeling in mouse ES cells; AID 602393; Bmi1-luciferase knock-in reporter, 24 h; 100% = twice the neutral-well signal; reporter increase, % at 12.5 µM; 350,000 tested, 2% active; in the data active means activation above about 40%; inconclusive means no clear call, values can overlap the other calls;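 further: 0% = median of the plate's neutral control wells and 100% = double that signal; a rise in the Bmi1 reporter signal indicates esBAF inhibition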
Starred values were filed as active, the others as inactive; ? = inconclusive; . = no result shown.

SMILES	Wnt act	MITF act	EWS-Fli block	MITF TRPM1 inh	PAX8 inh HTS	esBAF inh
Cc1noc(C)c1S(=O)(=O)Nc1ccc2c(c1)C(=O)N([C@H](C)CO)C[C@H](C)[C@H](CN(C)Cc1ccc(C(F)(F)F)cc1)OCCCC[C@H](C)O2	.	.	.	.	74*	3
CCC(=O)N1C[C@H](C)[C@@H](OC)CN(C)C(=O)c2ccc(NC(=O)c3cc(C)on3)cc2OC[C@@H]1C	.	.	9	.	10	-6
O=C(NCCc1ccc(Cl)cc1)c1ccc2nc(N3CCOCC3)sc2c1	0	-3	-5	1	-9	2
C[n+]1c(-c2ccccc2)cc2c(=Cc3ccccc3)c3ccccc3n21	-6	-98	53*	98*	115*	.
COc1ccc(CN(C)C[C@@H]2OCCCC[C@H](C)Oc3ccc(NS(=O)(=O)c4ccc(C)cc4)cc3C(=O)N([C@H](C)CO)C[C@@H]2C)cc1	.	.	2	.	19	-2
CCC(=O)Nc1ccc2c(c1)OC[C@@H](C)N(CC1CCCCC1)C[C@@H](C)[C@@H](OC)CN(C)C2=O	.	.	4	.	5	1
COC(=O)c1c(-c2ccc(OC)cc2)sc2ccc(-c3ccc4c(c3)OCO4)cc12	2	15	-66	-12	8	-1
COc1ccccc1NS(=O)(=O)c1cc(NC(=O)c2ccc(Cl)nc2)ccc1Cl	-12	-63	.	64*	44	-12
Cc1ccc(NC(=O)Nc2ccc(Cl)c(Cl)c2)nc1	19	.	-109	-64	-67	60*
COc1cccc(OCc2nc3ccccc3c(=O)n2N)c1	-3	33	-37	-33	.	47*
COc1ccc(C2NC3=C(CCC3)C3(C#N)C(OC)(OC)N=C(N)C23C#N)cc1 (stereo unspecified)	.	-79	.	80*	.	.
CCCNC(=O)Nc1ccc2c(c1)C(=O)N(C)C[C@H](OC)[C@H](C)CN(C(C)=O)[C@H](C)CO2	.	.	-6	.	5	1
O=C(Cc1ccccc1)N1CCNCC1	-1	-12	3	14	-4	.
O=C(C[C@@H]1C[C@@H]2c3cc(NC(=O)C4CCC4)ccc3O[C@@H]2[C@H](CO)O1)NCc1cccnc1	.	.	5	.	-17	-2
COCCN(C(=O)COC(=O)/C=C/c1nc2ccccc2s1)c1c(N)n(Cc2ccccc2)c(=O)[nH]c1=O	-4	-15	10	16	76*	10
CN(C)c1ccc(C=c2c3cc(O)ccc3n3c2cc(-c2ccccc2)[n+]3C)cc1	-5	-90	-2	90*	73*	.
C[C@@H]1CN([C@@H](C)CO)C(=O)c2cc(NC(=O)Nc3ccc4c(c3)OCO4)ccc2O[C@H]1CN(C)Cc1ccc(Cl)c(Cl)c1	.	.	-5	.	.	5
N=c1c2c(n(Cc3ccc(Cl)c(Cl)c3)c3c1CCC3)CCCC2	.	-72	.	71*	.	.
CN(C)S(=O)(=O)c1cccc(NC(=O)CSc2nc3c(cc2C#N)C(=O)CC(C)(C)C3)c1	0	-67	28	68*	?	.
CC(=O)N(C)c1ccc(NCc2cc(=O)oc3cc(C)c(O)cc23)cc1	1	-21	7	19	-4	80*
COC(=O)C1(N2C(=O)O[C@@H](Cc3ccccc3)[C@H]2/C=C/C2CC2)CCCC1	.	.	-4	.	-1	.
CO[C@@H]1CN(C)C(=O)c2ccc(NC(=O)Nc3ccccc3F)cc2OC[C@@H](C)N(C(=O)Nc2ccccc2F)C[C@H]1C	.	.	8	.	-3	16
CCCC(=O)Nc1nc2ccc(C(=O)OCC)cc2s1	20	92*	-50	-81	-95	65*
COc1ccc(C(=O)Nc2cccc3ccccc23)cc1	0	.	-94	-38	-40	52*
CCCCC1CCC(C(=O)N(CCCC)c2c(N)n(CCCC)c(=O)[nH]c2=O)CC1 (stereo unspecified)	0	-91	5	91*	-1	-1
SMILES	Wnt act	MITF act	EWS-Fli block	MITF TRPM1 inh	PAX8 inh HTS	esBAF inh
COc1cccc(C(=O)Nc2ccc(C(=O)c3ccccc3)cc2)c1	6	.	-28	-2	-24	42*
Cc1cc(C)c(NC(=S)NC(=O)c2ccccc2)cc1C	34*	.	-32	.	-96	.
Cc1ccc(N=Nc2c(N)n(-c3ccccc3)[nH]c2=O)cc1	.	78	.	-68	.	42*
O=C(N/N=C/c1ccc([N+](=O)[O-])s1)c1ccccc1Br	-4	-90	48	90*	.	-65
CCOC(=O)c1ccc(NC(=O)c2nn(C)cc2Br)cc1	1	83*	.	-77	-151	51*
COc1ccccc1C(CNc1ncccc1[N+](=O)[O-])N(C)C (stereo unspecified)	0	-9	-12	8	-9	3
COc1ccc(/C=c2/sc3n(c2=O)C(c2ccccc2OC)C2=C(N=3)c3ccccc3CC2)cc1O (stereo unspecified)	-21	.	.	34	93*	.
C[C@@H]1CN([C@H](C)CO)C(=O)c2cc(N(C)C)ccc2O[C@@H](C)CCCCO[C@H]1CN(C)C(=O)Nc1ccccc1	.	.	0	.	11	-4
Cc1cc(Nc2ccc3c(c2)OCCO3)c2ccccc2n1	-2	-3	-8	2	88*	.
Oc1ccc(Cl)c2cccnc12	-3	-33	21	35	15	-3
O=C(CNC(=O)c1sc2ccccc2c1Cl)NC1CC1	10	24	-51	-23	-78	22
COc1cccc(-c2cc3onc(-c4ccccc4)c3c(=O)n2C)c1	38*	63	17	-64	-195	-17
Cc1ccc(Oc2c(C(N)=O)cc([N+](=O)[O-])cc2[N+](=O)[O-])cc1	1	-91	.	92*	23	.
O=C(O)COc1ccccc1Cc1ccccc1	0	1	.	1	.	-6
Cn1cc(/C=C(\C#N)C(=O)Nc2ccccc2O)c2ccccc21	.	40	.	-42	.	64*
CC1CN(c2sc(S(C)(=O)=O)nc2S(=O)(=O)c2ccc(Cl)cc2)CC(C)O1 (stereo unspecified)	-3	-27	16	22	6	-6
COc1ccc(-c2cc3nc(C)cc(C)n3n2)cc1	-5	53	.	-56	.	12
CCn1c(O)c(C=NC2CCCC2)sc1=S	18	36	.	-43	-88	45*
C[C@H](CO)N1C[C@H](C)[C@@H](CN(C)Cc2ccc(-c3ccccc3)cc2)Oc2ccc(NC(=O)Cc3ccccc3)cc2C1=O	.	.	-5	.	.	0
Cn1nnnc1Sc1ncnc2scc(-c3ccc4c(c3)OCO4)c12	-7	-29	7	29	101*	15
CCOC(=O)c1c(C)oc2c1c(C=NCC1CCCO1)c(O)c1ccccc12 (stereo unspecified)	3	1	.	1	.	-6
CC(O)CN=c1cc(-c2ccccc2)oc2ccc(Cl)cc12 (stereo unspecified)	.	?	.	-75	.	-9
Cc1csc(SCc2nnc(-c3ccccc3Br)o2)n1	.	67	.	-61	.	44
Cc1ccc(/C=C/C(=O)Nc2nccs2)o1	-3	30	-52	-24	-52	60*
